FEN1 inh-1 – qHTS Assay for the Inhibitors of Human Flap endonuclease 1 (FEN1). Potency, µM (top dose mostly 114 µM), for the others: at the highest dose activity change, negative = inhibition, actives largely listed as inhibitors. 390,000 compounds, 0.35% hits. Recombinant FEN1 flap cleavage, fluorescence, 15 min. P39748. AID 588795, 2011; also: % is scaled to controls: 0 for no effect and ±100 for the full control effect; nearly all actives have a fitted effect of over 65% in size
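Nuclease activity of 10 nM FEN1 was measured after 15 min of room-temperature exposure to titrated compounds, by adding 50 nM flap substrate and reading plates at 0 and 15 min.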
POLH inh – qHTS for Inhibitors of Polymerase Eta; DNA polymerase eta (Homo sapiens), Q9Y253; recombinant Pol eta, fluorescent DNA replication assay; Potency, µM (titrated, usually from 114 µM), for the others: top-dose activity change, negative = inhibition, most hits filed as inhibitors; 390,000 compounds, 1.2% hits; AID 588591, 2011; also: % is scaled to controls: 0 for no effect and ±100 for the full control effect
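Fluorescent replication assay: 50 nM final substrate added after a 15 min room-temperature compound preincubation with 10 nM enzyme. Signal taken at 0 min and again at 10 min.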
POLK inh – qHTS for Inhibitors of Polymerase Kappa | purified Pol kappa, fluorescent DNA synthesis assay, 10 min | Potency, µM (titrated, usually from 107 µM), for the others: at the highest dose activity, negative = inhibition, actives largely listed as inhibitors | 400,000 compounds, 0.53% hits | AID 588579, 2011; also: % is scaled to controls: 0 for no effect and ±100 for the full control effect
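10 nM Pol kappa was preincubated with compounds for 15 min at room temperature. Reaction started with 50 nM (final) substrate. Fluorescence read kinetically at 0 and 10 min.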
WRN helicase inh – qHTS for Inhibitors of WRN Helicase. Bifunctional 3'-5' exonuclease/ATP-dependent helicase WRN (Homo sapiens), Q14191. WRN helicase unwinding, fluorescent forked duplex, kinetic. Potency, µM (doses to about 114 µM), inactives show top-dose activity change, negative = inhibition, hits mostly inhibitors. 360,000 compounds, 0.46% hits; also: % is scaled to controls: 0 for no effect and ±100 for the full control effect; nearly all actives have a fitted effect of over 55% in size
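WRN at 20 nM final was preincubated with compound for 15 min at room temperature; reaction started with 100 nM forked duplex oligonucleotide carrying fluorophore and quencher plus 2 mM ATP (final). Unwinding followed kinetically by red fluorescence (ex 525/em 598 nm).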
Pol beta inh – qHTS Assay for Inhibitors of DNA Polymerase Beta | Pol beta primer extension/strand displacement, fluorescence kinetic | 340,000 compounds, 1.3% hits | P06746 | Potency, µM (series often up to 114 µM), for the others: at the top dose activity change, negative = inhibition, hits mostly inhibitors; also: % is scaled to controls: 0 for no effect and ±100 for the full control effect
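Pol beta (10 nM) and compounds were preincubated 15 min at room temperature, then 50 nM substrate (final) started primer extension/strand displacement. Reads were taken at 0 and 10 min; concentration-response data were fitted to a four-parameter Hill equation.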
POLI inh – qHTS for Inhibitors of Polymerase Iota; 390,000 compounds, 1% hits; DNA polymerase iota (Homo sapiens), Q9UNA4; Potency, µM (titrated, usually from 115 µM), for the others: top-dose activity, negative = inhibition, usual class: inhibitors; Pol iota fluorescent replication assay, 10 min
Target sequence (Q9UNA4 whole entry, looked up): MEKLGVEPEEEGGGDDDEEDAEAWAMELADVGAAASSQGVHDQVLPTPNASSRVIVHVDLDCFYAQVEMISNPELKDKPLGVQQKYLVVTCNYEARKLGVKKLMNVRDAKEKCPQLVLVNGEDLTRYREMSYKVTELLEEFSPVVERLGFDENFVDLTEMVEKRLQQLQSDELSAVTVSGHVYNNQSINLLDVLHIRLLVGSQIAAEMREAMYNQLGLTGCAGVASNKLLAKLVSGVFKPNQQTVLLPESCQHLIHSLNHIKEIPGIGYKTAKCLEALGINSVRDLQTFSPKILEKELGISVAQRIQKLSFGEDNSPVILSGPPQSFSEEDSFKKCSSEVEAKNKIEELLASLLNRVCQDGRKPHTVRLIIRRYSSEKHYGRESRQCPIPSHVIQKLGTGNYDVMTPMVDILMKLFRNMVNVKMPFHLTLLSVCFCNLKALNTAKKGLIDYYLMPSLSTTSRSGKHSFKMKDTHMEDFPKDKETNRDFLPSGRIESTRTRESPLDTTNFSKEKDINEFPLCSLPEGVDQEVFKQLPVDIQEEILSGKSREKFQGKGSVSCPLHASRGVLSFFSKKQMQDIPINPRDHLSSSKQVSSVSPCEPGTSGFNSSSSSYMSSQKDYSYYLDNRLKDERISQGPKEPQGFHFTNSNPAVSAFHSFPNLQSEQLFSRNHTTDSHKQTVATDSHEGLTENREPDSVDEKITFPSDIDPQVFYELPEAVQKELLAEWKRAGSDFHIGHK
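Fluorescent replication assay read twice, at 0 min and 10 min after adding 50 nM (final) substrate. Enzyme (10 nM) and compounds were first incubated 15 min at room temperature; enzyme-free buffer wells were negative controls.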
FEN1 inh-2 – qHTS Assay for the Inhibitors of FEN1: Confirmatory Assay for Cherry-picked Compounds | shares compounds with FEN1 inh-1 | FEN1 flap cleavage, TAMRA/BHQ2 fluorogenic DNA substrate | Potency, µM, most hits filed as inhibitors | 880 compounds, 79% hits | AID 720498, 2013; also: nearly all actives have a fitted effect of over 60% in size
Starred values were filed as active, the others as inactive; ? = inconclusive; . = no result given; [ ] = another dose, or the depositor's remark. This is a sample that favours compounds with a hit; in the whole collection about 2.4% have one here. Calls follow the shape of the dose curve; as a rule, active = well fitted curve in the direction sought with a large enough effect; inconclusive = small, poorly fitted or top-dose-only effect, or another doubt; inactive = no such curve, though single readings can be large; an effect the other way counts as inactive or inconclusive. Potency is read from the fitted curve at half-maximal effect.

SMILES	FEN1 inh-1	POLH inh	POLK inh	WRN helicase inh	Pol beta inh	POLI inh	FEN1 inh-2
COc1cccc(/C=C2/SC(=S)N(CCCC(=O)Nc3ccc(O)cc3)C2=O)c1	15%	5%	-7%	-1%	-7%	7%	.
Cc1cc(C(=O)Nc2ccc(S(=O)(=O)Nc3onc(C)c3C)cc2)c(C)o1	25%	-16%	?	-24%[57.1 µM]	7%	?	.
Cc1nc2ccccc2c2nc3ccccc3n12	22µM*	-7%	-10%	-5%	?	?	27*
O=C(NN1C(=O)/C(=C/c2ccc(O)cc2)SC1=S)c1cccc(O)c1	-3%	3%	-26%	-8%[11.6 µM]	-15%	?	?
CSc1ccc(CCNC(=O)c2c(C)nn(-c3ccc(F)cc3)c2-n2cccc2)cc1	5%	-29%	-13%	.	-7%	9%	.
COc1ccc2nc(SCC(=O)NCc3ccccc3)[nH]c2c1	3%	3%	-18%	-4%	92%	32%	.
CCN(CC)CCNC(=O)c1cc2c(-c3ccc(Cl)cc3)nn(C)c2s1	28µM*	10%	-17%	48%	16µM*	?	38*
O=C(CSc1ccsc1[N+](=O)[O-])NCc1ccccc1	-1%	79µM*	-25%	1%[11.6 µM]	?	?	?
Cc1cc(C)cc(OCC(=O)N/N=C/c2ccco2)c1	6%	-12%	-3%	13%	-1%	114%	.
Cc1ccsc1/C=N/NC(=O)C(N)=O	16µM*	-3%	10%	7%	26%	14%	?
COc1ccc2c(c1)c1c(c(=O)n(-c3ccc(OC)c(OC)c3)c(=O)n1CC(=O)N1CCCC1)n2C	14%	-11%	2%	.	11%	-8%	.
O=C1c2ccccc2-c2c1cccc2C(=O)N1CCN(C(=O)c2ccco2)CC1	1%	-16%	-8%	-1%	3%	5%	.
COc1ccc(-c2cc3nc(C)cc(-c4ccc(OC)cc4)n3n2)cc1	6%	-16%	-8%	-3%	11%	0%	.
NC(=O)c1cc(N2C(=O)C=CC2=O)ccc1Cl	4%	2%	-18%	-23%	18%	-3%[58.9 µM]	.
O=C(CSc1ccccc1)NCc1ccco1	-7%	?	-12%	-12%	4%	-8%	.
CCOC(=O)c1cc2c(=O)n3ccccc3nc2n(Cc2ccco2)c1=NC(=O)c1c(F)cccc1Cl	-29%	-18%	?	.	8%	?	?
O=C1c2cccc3c(Cl)ccc(c23)C(=O)N1O	0.5µM*	-21%	-12%	?	?	?	1.1*
CCN(CC)CCCNC(=O)c1ccc2nc(CCc3ccccc3)oc2c1	3%	-15%	-7%[60.1 µM]	.	6%	-4%	.
Nc1ncnc2c1ncn2[C@@H]1O[C@H](C(=O)NC2CC2)[C@H](O)[C@H]1O	.	-4%[57.1 µM]	.	.	22%[57.1 µM]	8%[58.9 µM]	.
O=C(CSc1nccn1Cc1ccc(F)cc1)Nc1ccc2c(c1)OCCO2	-15%	-14%	-7%[60.1 µM]	.	27%	9%	.
Cc1[nH]c2ccccc2c1C(=O)C(C)OC(=O)c1ccc([N+](=O)[O-])o1 (stereo not drawn)	?	-26%	-15%	-2%[11.6 µM]	-24%	6%	19*
O=C(Cc1cnn(-c2ccccc2)c1)c1ccc(O)c(O)c1O	25µM*	?	2.5µM*	11µM*	?	?	34*
O=C(O)c1cc2cc(S(=O)(=O)O)ccc2cc1O	-5%	-1%	-8%	1%	.	-11%	.
Cc1ccc(C(=O)Nc2ccc3c(c2)N(C)C(=O)c2ccccc2S3)cc1F	10%	-6%	-11%[60.1 µM]	.	?	-8%	.
c1ccc2nc3c(nc2c1)c1ccccc1n3CCN1CCOCC1	?	2%	-24%	0%[57.1 µM]	?	?	?
